Only some compounds are listed: those with a hit (about 3.8% of all), similar ones and a draw of the others.
KLK7 zymogen act: proKLK7 zymogen activators, primary screen, biochemical, fluorescence intensity; activation, % at 7 µM; purified proKLK7, EDANS-DABCYL substrate fluorescence; 100% is mature enzyme control, 0% vehicle; AID 652039, 2013; 370,000 tested, 0.9% active;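 active = activation above the mean of all tested compounds plus 3 SD, computed per campaign excluding outliers beyond control limits, cut at about 13% in these data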
Ecoli rRNA inh: reduced GFP signal of wild-type E. coli, primary screen, bacterial rRNA inhibitor project, GFP/RFP fluorescence, OD600, single point; E. coli WT GFP vs humanized-ribosome RFP mutants, 24 h; hits give low values; DMSO median 0, no signal -100; GFP signal change (wild-type ribosome), % (no concentration beside the values); 350,000 tested, 1.6% active;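 active = significant combined selectivity score with lowered wild-type GFP, culture density cut under 30%, mutant RFP and density less affected; inactive = any of these conditions unmet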
ADAM17 inh: ADAM17 inhibitors, primary screen, biochemical, QFRET; Disintegrin and metalloproteinase domain-containing protein 17 (Homo sapiens), P78536; recombinant ADAM17, EDANS/DABCYL FRET peptide cleavage; inhibition, % at 6.95 µM; 370,000 tested, 0.83% active; AID 720648, 2013;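 active = inhibition above the mean of compounds lying between control limits plus 3 SD, set per campaign, cut at about 8.5% in these data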;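 note: 0% = DMSO-only wells as the low control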
Target sequence (P78536 215-824 limits assumed): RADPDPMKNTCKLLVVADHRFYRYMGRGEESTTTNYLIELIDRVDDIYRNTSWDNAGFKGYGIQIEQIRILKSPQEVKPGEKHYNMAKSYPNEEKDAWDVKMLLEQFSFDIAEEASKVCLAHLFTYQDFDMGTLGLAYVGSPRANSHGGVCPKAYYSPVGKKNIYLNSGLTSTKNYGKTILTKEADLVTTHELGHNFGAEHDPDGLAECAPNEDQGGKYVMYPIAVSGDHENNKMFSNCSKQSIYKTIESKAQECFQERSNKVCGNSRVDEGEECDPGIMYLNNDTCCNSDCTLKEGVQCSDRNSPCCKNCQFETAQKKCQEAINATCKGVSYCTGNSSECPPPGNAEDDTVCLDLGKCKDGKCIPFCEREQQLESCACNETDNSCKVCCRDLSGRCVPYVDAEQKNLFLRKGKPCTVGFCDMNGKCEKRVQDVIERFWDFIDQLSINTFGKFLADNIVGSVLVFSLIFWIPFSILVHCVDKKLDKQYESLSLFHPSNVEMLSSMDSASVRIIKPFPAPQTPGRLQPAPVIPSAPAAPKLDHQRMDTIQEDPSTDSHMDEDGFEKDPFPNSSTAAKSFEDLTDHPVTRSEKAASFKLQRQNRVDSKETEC
FGF22 binding: binders of human FGF22 protein, primary screen, FGF22 synaptogenesis inhibitor project, biophysical, thermal shift, single point; recombinant FGF22 thermal shift, SYPRO orange fluorescence; percent of sucrose octasulfate shift, DMSO zero; activity (Tm shift, normalised), % at 9.99 µM; 340,000 tested, 1.5% active;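 active = mean Tm shift, scaled 0 neutral to 100 positive control, at about 1.3% or above, every replicate too, limit read from the data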
ADAM10 inh: human ADAM10 inhibitors, primary screen, biochemical, QFRET, HTS; inhibition, % at 7 µM; 370,000 tested, 0.62% active; AID 720582, 2013; recombinant ADAM10, EDANS/DABCYL FRET peptide cleavage, 3 h; Disintegrin and metalloproteinase domain-containing protein 10 (Homo sapiens), O14672;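 active = inhibition above a per-campaign cutoff equal to the mean of compounds falling between control-based bounds plus 3 SD, cut at about 20% in these data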;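 note: 0% = DMSO wells while the 100% control is not disclosed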
Numbers without * were called inactive; i = inactive; . = not tested or not shown; ! = not active in a repeat.

SMILES	KLK7 zymogen act	Ecoli rRNA inh	ADAM17 inh	FGF22 binding	ADAM10 inh
Nc1nc(N)nc(-c2ccc([N+](=O)[O-])o2)n1	0	-5.3*	-5	0	2
CCCc1ccc(OCC(=O)Nc2cc(S(=O)(=O)CC)ccc2O)cc1	0	-51	4	44*	15
COc1ccc(CN2CCNC(=O)C2CC(=O)NCCCC2CCCC2)c(C)c1C (stereo unspecified)	0	-26*	-3	0	-9
CCOc1cc(CNc2ncn[nH]2)ccc1OCC(=O)NC(C)(C)C	0	-5	1	43*	6
Cc1ccc(NC(=O)COC(=O)/C=C/c2cccs2)cc1	0	.	4	.	0
C=C(C)COc1ccc2c(C)c(CC(=O)N3C[C@H]4C[C@@H](C3)c3cccc(=O)n3C4)c(=O)oc2c1	4	.	-229	0	i
C[C@H]1CCCCO[C@@H](CN(C)C(=O)Nc2ccc(C(F)(F)F)cc2)[C@@H](C)CN([C@@H](C)CO)C(=O)c2cc(NC(=O)NC3CCCCC3)ccc2O1	.	3	.	1	.
Cc1ccccc1S(=O)(=O)NC1OC(=O)C(Oc2ccccc2)=C1Br (stereo unspecified)	0	9	-2	43*	-6
CCOC(=O)CN1C(=O)S/C(=C\c2ccc(-c3ccc(C(=O)O)c(Cl)c3)o2)C1=O	0	-24*	-3	0	-10
O=C(Nc1cccc(Cl)c1)c1ccc(OC(=S)N2CCOCC2)cc1	0	13	-4	1	-3
Cc1ccc([N+](=O)[O-])cc1N	-2	15	2	43*	6
CCc1cc(Cn2nc(-c3ccccc3)cc2C(=O)NCCOC)on1	0	-2	-1	0	2
C[C@@H]1CN([C@@H](C)CO)C(=O)c2cc(NS(=O)(=O)c3cn(C)cn3)ccc2O[C@@H]1CN(C)C(=O)Nc1ccc(F)cc1	.	5	.	.	.
CC1(c2ccc(OC(F)F)cc2)NC(=O)N(CC(=O)Nc2ccc(OC(F)F)cc2)C1=O (stereo unspecified)	1	-6	3	1	8
O=C(O)C(=Cc1ccncc1)c1cccc2ccccc12	0	-10	-2	43*	-5
CC(C)C(=O)Nc1ccc(C(=O)N/N=C/c2cc(Br)cc(Br)c2O)cc1	1	12	-10	0	-6
CCCNC(=O)c1cc2c(c(-c3cccc(-c4cccc(OC)c4)c3)n1)[C@@H](CCO)N([S@](=O)C(C)(C)C)C2	.	-6	.	0	.
C[C@H](CO)N1C[C@H](C)[C@H](CN(C)Cc2ccc(-c3ccccc3)cc2)Oc2ccc(NS(C)(=O)=O)cc2CC1=O	.	-3	.	1	.
CCOC(=O)C1=C(C)NC(=S)NC1c1ccsc1 (stereo unspecified)	0	.	-5	43*	-16
C[C@H](CO)N1C[C@H](C)[C@@H](CN(C)CC2CCCCC2)OCCCC[C@H](C)Oc2ccc(N(C)C)cc2C1=O	.	1	.	-1	.
C[C@@H]1CCc2cnnn2COC[C@H](Cc2ccccc2)NC1=O	.	2	.	.	.
CC(C)NC(=O)Nc1n[nH]c(Nc2ccc(Cl)cc2)n1	0	-18*	2	0	9
CN1C(=O)c2cc(NC(=O)Cc3ccccc3)ccc2OC[C@@H]2O[C@@H](CC(=O)NC3CCC3)CC[C@@H]21	.	0	.	0	.
C=C(C)CNC(=O)CCc1nnc(Cc2cccc(C(F)(F)F)c2)o1	-1	.	-2	43*	-5
CCOc1[nH]n(-c2ccccc2)c(=O)c1C=NCC(=O)OC	0	5	-2	43*	-3
SMILES	KLK7 zymogen act	Ecoli rRNA inh	ADAM17 inh	FGF22 binding	ADAM10 inh
N=c1c2c(n(Cc3ccc(F)cc3)c3c1CCC3)CCCC2	0	-31*	-3	0	0
Cc1cnc(N)nc1-c1ccccc1	1	5	-10	43*	-28
COc1ccc(CNC(=O)C[C@H]2C[C@H](C(=O)N3CCOCC3)[C@@]3(CCC4CCCC4)c4[nH]c5cc(-c6ccco6)ccc5c4CCN3C2=O)cc1OC	-6	17	-66	0	-208
Nc1nc(SCc2ccccc2)c2ncn(Cc3ccccc3)c2n1	1	-17*	2	0	6
N#C/C(=C/c1ccccc1OCc1ccc(F)cc1)c1ccc(C(=O)O)cc1	0	-48	1	0	5
c1cncc(CNc2ncnc3ccc(-c4cccnc4)cc23)c1	0	9	0	45*	-9
CN(Cc1cc(=O)n2ccsc2n1)c1ccccc1	-2	6	-3	44*	-2
COc1ccc2c3c([nH]c2c1)[C@@H](CO)N(S(C)(=O)=O)CC31CCN(C(=O)Cc2cccnc2)CC1	.	3	.	0	.
Cc1cccc(CN2CCc3c([nH]c4ccccc34)C2CC(C)C)n1 (stereo unspecified)	12	4	-22	0	-66
O=C(NC1CCC1)[C@@H]1[C@@H](CO)[C@@H]2Cn3c(ccc(-c4ccccc4)c3=O)[C@H]1N2	.	-1	.	.	.
CCCCN(C)S(=O)(=O)c1ccc(C(=O)N(CCN(C)C)c2nc3ccc(C)cc3s2)cc1	0	4	-1	44*	3
C[C@@H]1CN([C@@H](C)CO)C(=O)c2cc(C3=CCCCC3)cnc2O[C@@H]1CN(C)C(=O)Nc1ccccc1	.	-4	.	0	.
Cc1cc(NC(=S)Nc2cccnc2)ccc1Br	0	-46*	-4	0	-3
O=C(C[C@H]1C[C@H]2c3cc(NC(=O)c4ccc5c(c4)OCO5)ccc3O[C@H]2[C@@H](CO)O1)NCc1cccnc1	.	-3	.	0	.
Cc1ccc(C(=O)NNC(=O)Cn2nnc3ccccc32)cc1	1	-31*	-4	0	7
Cc1nc(N2CCOCC2)nc(Oc2ccccc2)c1[N+](=O)[O-]	0	-43*	-3	0	6
Cc1noc(NC(=O)c2cccc(C(F)(F)F)c2)c1Cl	1	-48*	-8	0	-4
COc1ccc(NC(=S)NCc2cccnc2)cc1	1	-4	4	0	11
C[C@@H]1CCCCO[C@H](CN(C)C(=O)CCC(F)(F)F)[C@H](C)CN([C@H](C)CO)C(=O)c2cc(NS(=O)(=O)c3ccc(F)cc3)ccc2O1	.	2	.	0	.
Cc1noc(C)c1NC(=O)Nc1cccc2c1O[C@@H](CN(C)C(=O)Nc1ccc3c(c1)OCO3)[C@@H](C)CN([C@H](C)CO)C2=O	0	-28*!	-2	0	-5
CCCNC(=O)N1CC(=O)N2[C@H](CO)[C@H](c3ccc(-c4cccc(C)c4)cc3)[C@@H]2C1	.	-4	.	1	.
CCNC(=O)[C@@H]1[C@@H](CO)[C@@H]2Cn3c(ccc(-c4ccc(OC)cc4)c3=O)[C@@H]2N1Cc1ccccc1	.	-5	.	0	.

Screens as filed in PubChem BioAssay.
